Hits are enriched below; roughly 12% of the tested compounds scored in any of these assays.
Pf growth 96h: Primary qHTS for delayed death inhibitors of the malarial parasite plastid, 96 hour incubation; Potency, µM (titrated, usually from 28.7 µM), most hits filed as inhibitors; P. falciparum luciferase reporter growth, 96 h; hit rate 6.9% among 320,000
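Infected RBCs, 2% Hct / 0.05% parasitemia final; luciferase-reporter P. falciparum; cpd 96 h, 37 C, 5% CO2; luciferase detection reagent; luminescence.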
Pf growth 48h: Primary qHTS for delayed death inhibitors of the malarial parasite plastid, 48 hour incubation; P. falciparum luciferase growth in erythrocytes, 48 h; Potency, µM (doses to about 28.7 µM), usual class: inhibitors; hit rate 5.9% among 310,000
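In quantitative HTS format, infected erythrocytes bearing luciferase-reporter parasites were treated for a single generation at 37 C. Luminescence after adding detection reagent served as the growth measure.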
Sm TGR block: qHTS Assay for the Inhibitors of Schistosoma Mansoni Peroxiredoxins; Schistosoma mansoni thioredoxin glutathione reductase (TGR), Q962Y6; purified TGR, DTNB reduction, TNB absorbance 405 nm; Potency, µM (titrated, usually from 114 µM), actives largely listed as inhibitors; hit rate 3% among 360,000; note: nearly all actives have a fitted effect of over 60% in size
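TGR 20 nM + NADPH 100 uM (dispensed conc.), cpd preinc 15 min RT; start with NADPH (500 uM addition) then DTNB (15 mM addition). Kinetic TNB absorbance, 405 nm filter. Four-parameter Hill fit across titration.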
SARS PLpro yeast: qHTS of Yeast-based Assay for SARS-CoV PLP; hit rate 0.19% among 330,000; S. cerevisiae expressing SARS-CoV PLpro, growth rescue; AID 485353, 2010; Potency, µM (top dose mostly 32.9 µM), actives largely listed as activators; calls by dose curve; note: nearly all actives have a fitted effect of over 55% in size
A number is an active result; – = inactive; ? = inconclusive; · = no result given. Unless noted, calls come from the whole dose curve; as a rule, active = well fitted curve in the direction sought with a large enough effect; inconclusive = small, poorly fitted or top-dose-only effect, or another doubt; inactive = no such curve, though single readings can be large; an effect the other way counts as inactive or inconclusive.

SMILES | Pf growth 96h | Pf growth 48h | Sm TGR block | SARS PLpro yeast
O=C1c2ccccc2C(=O)C1(O)O | – | – | – | –
O=C(NNC(=O)c1ccccc1Cl)c1ccc(-n2cncn2)c([N+](=O)[O-])c1 | – | – | – | –
Cc1cc(NC(=O)CCCn2nc(C)c([N+](=O)[O-])c2C)no1 | 1.5µM | – | – | –
CCOC(=O)c1ccc(N2CCN(c3ccc(F)cc3)CC2)c(NC(=O)Nc2ccc(CC)cc2)c1 | · | · | – | ·
COc1ccccc1Cc1nc2ccccc2nc1SCC(=O)N(C)c1ccc(F)cc1 | · | · | – | ·
CC1CCCC(NC(=S)NC(=O)c2cncc(Br)c2)C1C (configuration not stated) | – | 13.1µM | – | ?
COc1ccccc1NS(=O)(=O)c1cccc(C(=O)NC2CCN(Cc3ccccc3)CC2)c1 | 3.7µM | 10µM | – | –
COc1ccc(-n2c(=O)c3c4c(sc3n(C)c2=O)CN(C(C)=O)CC4)cc1 | · | · | – | ·
CNC(=O)C(C#N)(Cc1cc(C(C)=O)ccc1OC)Cc1cc(C(C)=O)ccc1OC | – | – | 40µM | –
CCCc1nc2ccccc2c(C(=O)OCC(=O)NCc2ccco2)c1CC | ? | · | ? | –
CCc1cc(SC#N)cc(CC)c1NC(=O)CCl | ? | 10µM | ? | ?
CCC1=C(OC(=O)N(CC)CC)N2C(=O)OC(=NCC3CC3)[C@]2(Cc2ccccc2)[C@H]2C1=CC[C@H]1C(=O)N(CC(=O)OC)C(=O)[C@H]12 | 7.38µM | 5.86µM | – | –
COc1cc(/C=C/C(=O)OCC(=O)N2CCN(S(=O)(=O)c3ccc(C)cc3C)CC2)cc(Cl)c1OC | – | – | – | –
Cc1ccc(-c2csc(N/N=C/c3ccco3)n2)c(C)c1 | – | 13µM | – | –
CC(=O)OC(c1nc2ccccc2c(=O)n1C1CC2(OC1=O)c1ccccc1N1C(=O)C(C)(C)N(O)C12)C(C)C (configuration not stated) | 10.4µM | 2.08µM | – | –
CC(=O)c1ccc(NC(=S)Nc2ccc3cn[nH]c3c2)cc1 | – | – | 20µM | –
Cc1cccc(NC(=O)Cn2nnc(C(=O)NCc3cccs3)c2N)c1 | · | · | – | ·
Cc1cc(C(=O)NCCc2ccc(Cl)cc2)no1 | – | 6.57µM | · | –
Cc1ccc(CNC(=O)c2cc(C)nn2-c2ccccc2)cc1 | – | – | – | –
O=C(c1ccccc1)N1CCN(C(=O)c2nn3c(C(F)(F)F)cc(-c4ccco4)nc3c2Br)CC1 | – | 10µM | 40µM | –
COc1ccc(C2C(O)C(c3c[nH]c4ccccc34)=NN2C(=O)CCl)cc1 (configuration not stated) | ? | 2.9µM | 8.9µM | –
CCNC(=S)NS(=O)(=O)c1ccc(C)cc1 | – | – | – | –
O=C(NCc1ccc(F)cc1)C(c1ccccc1)N(CC1CCCO1)C(=O)Cn1nnc2ccccc21 (configuration not stated) | ? | 8.3µM | ? | –
COc1ccc(-c2nn(-c3ccccc3)cc2/C=C2/SC(=S)N(CCC(=O)O)C2=O)c(C)c1 | 5.9µM | – | – | –
COC(=O)[C@@]1(Cc2ccc(F)cc2)[C@H]2c3cc(C(=O)N4CCCC4)n(Cc4ccc(C(F)(F)F)nc4)c3C[C@H]2CN1C(=O)c1ccccc1 | 2.1µM | ? | – | –
SMILES | Pf growth 96h | Pf growth 48h | Sm TGR block | SARS PLpro yeast
Cc1ccc(C)c(S(=O)(=O)N2CCN(C(C(=O)Nc3ccc(F)cc3)c3ccccc3)CC2)c1 (configuration not stated) | – | 13µM | – | –
COc1ccc(NS(=O)(=O)c2cccc(C(=O)NC3CCC(O)CC3)c2)cc1 (configuration not stated) | ? | ? | – | –
Cc1ccc(Nc2nc(N/N=C\c3ccc4c(c3)OCO4)nc(N3CCOCC3)n2)cc1 | ? | 10.4µM | – | –
CC(C)c1nn2c(=O)cc(COC(=O)c3ccc(NC(=O)CCc4ccccc4)cc3)nc2s1 | · | · | – | ·
Cc1ccc(NC(=O)/C=C/c2ccco2)cc1F | · | · | 14µM | ·
CC(=O)O[C@]1(C(C)=O)CC[C@H]2[C@@H]3C[C@H](C)C4=CC(=O)CC[C@]4(C)[C@H]3CC[C@@]21C | 12µM | 13µM | – | –
Cc1ccc(CNC(=O)Cc2nc3nc(C)cc(C)n3n2)cc1 | – | – | – | –
CNC(=O)C1(C(F)(F)F)C/C(=C\CCO)CCCO1 (configuration not stated) | – | – | – | –
COc1ccccc1CC(=O)N1CCC(n2nccc2NC(=O)C2CCOC2)CC1 (configuration not stated) | – | – | – | –
C#CCNC(=O)C1=C[C@H](C2CCCCC2)C[C@H](OCc2ccc(CO)cc2)O1 | – | ? | 20µM | –
CCOC(=O)c1cnc2c(OC)cccc2c1N1CCN(c2ccc(OC)cc2)CC1 | – | 12µM | – | –
CC1CCCCN1C(=O)Cn1cc(C=O)c2ccccc21 (configuration not stated) | 13µM | – | – | –
COC(=O)c1sccc1S(=O)(=O)N(CC(=O)NCc1ccc(F)cc1)c1ccccc1 | · | · | – | ·
COc1cc(C(c2c(C(=O)O)[nH]c3ccccc23)c2c(C(=O)O)[nH]c3ccccc23)ccc1OCc1ccccc1 | 13µM | – | – | –
CCOC(=O)c1c(NC(=O)CSc2nnc(-c3c[nH]c4ccccc34)n2CCOC)sc2c1CCCCC2 | 9.28µM | ? | – | –
CCN(CC1CCCO1)C(=O)c1cc(COc2ccccc2SC)on1 (configuration not stated) | – | ? | – | –
COc1ccc(Cn2c3nc4ccccc4nc3c3c(=O)n(Cc4ccco4)c(C)nc32)cc1 | ? | ? | ? | –
Cn1c(=O)cc(N)n(-c2ccccc2)c1=O | – | – | – | –
Cc1ccc(NC(=O)CS(=O)CC(=O)N(c2ccc(C)cc2)C(C)C(=O)NC2CCCCC2)cc1 (configuration not stated) | ? | 13µM | – | –
CC1Cc2cc(S(=O)(=O)N3CCC(C(N)=O)CC3)ccc2N1C(=O)C1CC1 (configuration not stated) | 12µM | – | – | –
COc1ccc(CCNC(=O)C2CCN(S(=O)(=O)c3cccc4nsnc34)CC2)cc1OC | · | ? | – | –
CN(C)S(=O)(=O)c1ccccc1C#N | – | – | – | –
COc1ccc(NC(=S)Nc2cccc(Cl)c2Cl)cc1OC | – | – | 28µM | –
C=CCn1c(-c2ccc(S(=O)(=O)N3CCOCC3)cc2)csc1=Nc1ccccc1 | 12µM | ? | – | –
COC(=O)c1ccc(C(=O)OC)c(NC(=O)CN2CCN(c3ccccc3)CC2)c1 | – | – | – | ?
SMILES | Pf growth 96h | Pf growth 48h | Sm TGR block | SARS PLpro yeast
Cc1ccccc1CSc1nc2c(sc3ccccc32)c(=O)n1CCCC(=O)NCCCOC(C)C | · | · | – | ·
COc1ccc(CCNC(=O)C2CCCN(S(=O)(=O)c3cc(C)ccc3OC)C2)cc1OC (configuration not stated) | 5.2µM | 12µM | – | –
Cc1cc(C)c(NC(=O)C2CCN(c3nn4c(=O)cc(C)nc4s3)CC2)c(C)c1 | · | · | – | ·
CCOC(=O)c1cnc(-n2nc(C)cc2C)nc1NNc1nc(-c2ccccc2)cc(-c2ccccc2)n1 | ? | 1.5µM | – | –
CN1N=C2c3ccccc3CCC2C1c1ccc(Cl)cc1 (configuration not stated) | 1.5µM | ? | – | –
O=c1c(-c2ccc3c(c2)OCCO3)coc2c(CN3CCOCC3)c(O)ccc12 | 11.7µM | – | – | –
